Active and inactive are the calls of the source.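 How the source made its calls, unless noted: active means calcium signal rise more than 3 SD above the low-dose agonist control mean, in both duplicate plates and the primary screen; inactive means the rest.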

The first assay can be described thus: calcium flux activation in mu-opioid HEK293 cells, confirmation, counter-screen for TRPC4 activator project, cell-based, HEK293 mu-opioid receptor line (AID 449723;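 active means hit in primary screen, with calcium signal over 5 SD above buffer well mean in both duplicates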;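 further: counter screen cells carry the mu-opioid receptor alone and lack TRPC4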). The conditions noted are these: Fluo-4 calcium fluorescence, at 10 µM. A general note: Calcium assays in cells follow changes in intracellular calcium, usually with a dye or a luminescent sensor.
As to `O=c1[nH][nH]c(-c2ccccc2)c1C=Nc1ccc(F)cc1F`, the outcome was inactive.
As to `COc1ccccc1C1/C(=C(\O)c2ccc3c(c2)OCCO3)C(=O)C(=O)N1Cc1cccnc1` (stereo not drawn), the result was inactive.
As for `CCN(CC)CCSc1nnc2c3ccccc3n(Cc3ccccc3)c2n1`, the outcome was inactive.
`CCCn1c(SCC(=O)N2c3ccccc3Sc3ccccc32)nc2c1c(=O)n(C)c(=O)n2C`: the result was inactive.

The next assay is described as follows: calcium flux enhancement in mu-opioid HEK293 cells, confirmation, counter-screen for TRPC4 allosteric potentiator project, cell-based, HEK293 mu-opioid receptor line (AID 449724).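 Further: HEK293 cells carrying mu-opioid receptor only with no TRPC4 channel.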 The conditions noted are these: Fluo-4 calcium flux, at 10 µM, compound added before EC20 DAMGO stimulus.
For `COc1cc(/C=C2\C(=N)N3N=C(S(C)(=O)=O)SC3=NC2=O)ccc1OC(=O)c1cccs1`, the outcome was inactive.
In the case of `c1ccc(CN2CCN(c3nc4ccccc4s3)CC2)cc1`, the outcome was inactive.
In the case of `COc1ccccc1N(C(=O)c1snc(C(N)=O)c1N)C(C(=O)NCc1ccccc1)c1ccc(O)cc1` (stereo not drawn), the outcome was inactive.
On the same count and under the same terms, in the case of `Cc1ccc(SC(CC(=O)c2ccc(C(C)(C)C)cc2)C(=O)O)cc1` (stereo not drawn) it was “inactive”; in that of `COc1ccc(C2CC(=O)c3cnc(N4CCN(Cc5ccccc5)CC4)nc3C2)cc1` (stereo not drawn), “inactive”; in that of `CC(=O)Nc1ccc(S(=O)(=O)N2CCN(CCCOc3cc(C)ccc3C)CC2)cc1`, “inactive”.
With `COc1cc(/C=C/C(=O)OCC(=O)Nc2c(C)n(C)n(-c3ccccc3)c2=O)ccc1OCC#N`, the result was inactive.
For the molecule `Cc1cc2oc(C(=O)N(Cc3ccco3)C3CCS(=O)(=O)C3)cc(=O)c2cc1Cl` (stereo not drawn), the outcome was inactive.
Same read-out and setting: in the case of `CCOCCCn1cnc2c(c1=O)c1nc3ccccc3nc1n2-c1ccc(C)cc1` it was “inactive”; in that of `O=C(c1ccccc1F)N1CCN(c2ccc([N+](=O)[O-])cc2-n2cccc2)CC1`, “inactive”; in that of `CN(CC(=O)Nc1ccc(F)cc1)C(=O)COC(=O)c1ccccc1`, “inactive”.
The same measure, in the same setting: in the case of `O=C(NC1CC1)c1ccc2c(c1)N(Cc1ccc(Cl)cc1)CCS2` it was “inactive”; in that of `O=C(Nc1ccc2c(c1)OCO2)c1cnn2cccnc12`, “inactive”; in that of `CCc1nc2ccccc2n1Cc1ccccc1F`, “inactive”.
Still for that read-out and setting: in the case of `CN(Cc1ccco1)C(=O)Cn1ncc2c([nH]c3ccccc32)c1=O` it was “inactive”; in that of `CN1CCN(NC(=O)Nc2cc(Cl)cc(Cl)c2)CC1`, “inactive”.
Turning to `Cc1ccc2nc(C(=O)N3CCc4c([nH]c5ccccc45)C3c3ccccn3)cn2c1` (stereo not drawn), the outcome was inactive.
Still for that read-out and setting: in the case of `Clc1ccc(N=C2SCC3CCCCN23)cc1` (stereo not drawn) it was “inactive”; in that of `O=S(=O)(c1ccc(Oc2ccc(Br)cc2)cc1)N1CCOCC1`, “inactive”; in that of `O=S(=O)(Nc1ccc(S(=O)(=O)Nc2cccc3ccccc23)cc1)c1ccccc1`, “inactive”.
Same read-out and setting: in the case of `COc1ccc(N(C(=O)c2snc(C(N)=O)c2N)C(C(=O)NC2CCCCC2)c2ccc(C)o2)c(OC)c1` (stereo not drawn) it was “inactive”.
Same read-out and setting: in the case of `Cc1ccc(S(=O)(=O)Nc2ccc(N=Nc3ccc(O)cc3)cc2)cc1` it was “inactive”; in that of `O=C(c1ccccc1)c1coc2ccc(O)c(CN3CCOCC3)c12`, “inactive”.
`CCOc1ccc(N=CNc2ccc(OCC)cc2)cc1`: the outcome was inactive.
As to `COCCSc1ccccc1C(=O)N1CCC(Cc2ccccc2)CC1`, the result was inactive.
Still for that read-out and setting: in the case of `O=C(c1ccccc1F)N1CCN(c2ccc([N+](=O)[O-])c3cccnc23)CC1` it was “inactive”.
For the molecule `Cc1ccc(NS(=O)(=O)c2cc(C(=O)N3CCc4ccccc4C3)ccc2Cl)cc1`, the outcome was inactive.
As to `CCn1cc(CN2CCC(n3nccc3NC(=O)CCOc3ccccc3)CC2)c(C)n1`, the result was inactive.
As to `CCN1CCN(c2ccc(S(=O)(=O)N3CCCCC3)cc2NC(=O)COc2cc(C)ccc2Cl)CC1`, the result was inactive.
With `CN(C)CCCCOc1cccc(Br)c1`, the outcome was inactive.
Still for that read-out and setting: in the case of `CC(C)c1ccc(C(C)NCCS(=O)(=O)c2ccc(Br)cc2)cc1` (stereo not drawn) it was “inactive”; in that of `COc1cc2c(C(=O)N3CCN(C)CC3)c(CSc3ccccc3)n(C)c2cc1Br`, “inactive”; in that of `Cc1c(N2C(=O)/C(=C/c3ccccc3)SC2=S)c(=O)n(-c2ccccc2)n1C`, “inactive”.
The same measure, in the same setting: in the case of `Cc1n[nH]c(C)c1Cc1c(F)cccc1Cl` it was “inactive”; in that of `O=C(Nc1ccc([N+](=O)[O-])cn1)C1CCCCC1`, “inactive”.
The same measure, in the same setting: in the case of `O=c1[nH][nH]c(-c2ccccc2)c1C=Nc1ccc(F)cc1F` it was “inactive”.
Take `COc1ccccc1C1/C(=C(\O)c2ccc3c(c2)OCCO3)C(=O)C(=O)N1Cc1cccnc1` (stereo not drawn): the result was inactive.
On the same count and under the same terms, in the case of `CCN(CC)CCSc1nnc2c3ccccc3n(Cc3ccccc3)c2n1` it was “inactive”.
Consider `CCCn1c(SCC(=O)N2c3ccccc3Sc3ccccc32)nc2c1c(=O)n(C)c(=O)n2C`, for which the outcome was inactive.

Values taken from PubChem BioAssay.
